Drawing on PubChem BioAssay (EPA / NIEHS), this text covers outcome and AC50 for six compounds.

Records with an inconclusive call do not appear. The source made the active and inactive calls. Rule for the calls, unless noted: active = hit-call score of the fitted dose curve at least 0.9, where 1 is the maximum; inactive = score below 0.9.

For assay [1], the target named is Hepatocyte nuclear factor 6 (Homo sapiens) (UniProt Q9UBC0). Briefly: ATG_HNF6_CIS: Attagene CIS-FACTORIAL HepG2 Assay for human Hepatocyte Nuclear Factor 6 (HNF6) (AID 2282952). As to conditions: HepG2 Attagene cis-factorial HNF6 reporter transcription; actives raise or lower the signal. The essentials:
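Twenty-four-hour chemical treatment of reporter-transfected HepG2 cells precedes RNA isolation, DNase-treated reverse transcription and PCR of reporter sequences. Labelled fragments are sized by capillary electrophoresis and fitted bidirectionally versus DMSO.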

The nature of assay [2]: ATG_TGFb_CIS: Attagene CIS-FACTORIAL HepG2 Assay for human Transforming Growth Factor (TGF) (AID 2282967). As to conditions: HepG2 Attagene CIS TGFb reporter, mRNA transcription; actives raise or lower the signal. The essentials: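 HepG2 cells transiently transfected with cis-promoter-driven multiplexed reporter units; 24 h compound exposure. Reporter mRNA measured by RT-PCR, 6-FAM labeling, HpaI digestion and capillary electrophoresis; bidirectional fit versus DMSO baseline.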

Assay [3] can be described thus: ATG_VDRE_CIS: Attagene CIS-FACTORIAL HepG2 Assay for human Vitamin D Receptor Element (VDRE) (AID 2282968). As to conditions: HepG2 VDRE cis-reporter transcription, actives raise or lower the signal. The gist of the method: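 Transient MRTU transfection of HepG2, 24 h compound exposure. Readout: reporter transcripts via RT-PCR and capillary electrophoresis, fluorescence. Bidirectional fit vs DMSO.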

Assay [4] deals with human Peroxisome Proliferator-activated Receptor alpha (PPARa), PPARA (gene 5465) (UniProt Q07869). As to the kind of experiment: ATG_PPARa_TRANS: Attagene TRANS-FACTORIAL HepG2 Assay for human Peroxisome Proliferator-activated Receptor alpha (PPARa) (AID 2283001; active = hit-call score of the fitted dose curve at least 0.9, where 1 is the maximum). The gist of the method:
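Transient HepG2 transfection, GAL4-UAS reporters, NR-Gal4 chimeras; 24 h compound exposure. Readout: reporter transcripts by RT-PCR, 6-FAM primer extension, HpaI digest, capillary electrophoresis. Positive direction vs DMSO baseline.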

In assay [5] the target is Retinoic acid receptor RXR-alpha (Homo sapiens) (UniProt P19793). Briefly: ATG_RXRa_TRANS: Attagene TRANS-FACTORIAL HepG2 Assay for human Retinoid X Receptor alpha (RXRa) (AID 2283012; active = hit-call score of the fitted dose curve at least 0.9, where 1 is the maximum). The essentials:
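Read-out: fluorescent reporter-transcript fragments quantified by capillary electrophoresis after RT-PCR. Transiently transfected HepG2 cells carrying GAL4-UAS reporters and NR-GAL4 chimeras were exposed to chemical for 24 h; activity scored as increase over DMSO.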

Assay [6] is described as follows: BSK_3C_uPAR: BioMAP Diversity Plus: 3C Assay for Urokinase-type plasminogen activator receptor (uPAR) Biomarker Activity (AID 2282998). As to conditions: BioMAP 3C HUVEC, uPAR biomarker ELISA; actives raise or lower the signal. The gist of the method:
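Human umbilical vein endothelial primary cells were exposed to test chemical for 24 h. Cell-surface uPAR was then quantified by ELISA, and responses were fitted bidirectionally against DMSO as negative control and baseline.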

Assay [7] in a line: BSK_3C_VCAM1: BioMAP Diversity Plus: 3C Assay for Vascular cell adhesion molecule 1 (VCAM1) Biomarker Activity (AID 2282999). Particulars: BioMAP 3C HUVEC, VCAM1 ELISA, cytokine-stimulated; actives raise or lower the signal. The gist of the method: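 HUVEC primary cells, 24 h compound exposure; VCAM-1 by ELISA; gain/loss of signal fitted bidirectionally vs DMSO baseline.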
Assay [8] in a line: BSK_4H_Eotaxin3: BioMAP Diversity Plus: 4H Assay for Eotaxin 3 Biomarker Activity (AID 2283000).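 For outcome: CCL26 protein level quantified by ELISA in parallel with SRB cytotoxicity check.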 As to conditions: primary human endothelial cells (HUVEC); actives raise or lower the signal. The gist of the method:
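ELISA quantitation of CCL26 (Eotaxin-3) protein from chemically dosed human vascular endothelial cells at 24 h; increases and decreases both scored relative to DMSO-treated baseline.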

Read-out in assay [9]: Interleukin-1 alpha (IL1a), IL1A (gene 3552)
As to the kind of experiment: BSK_BE3C_IL1a: BioMAP Diversity Plus: BE3C Assay for Interleukin-1 alpha (IL1a) Biomarker Activity (AID 2283016). Particulars: primary human bronchial epithelial cells; actives raise or lower the signal. The gist of the method:
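ELISA read-out of IL-1a from human lung bronchial epithelial primary cells, 24 h post-dose. Gain or loss of signal fitted relative to DMSO negative control.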

Read-out in assay [10]: Monocyte Chemoattractant Protein-1 (MCP1), CCL2 (gene 6347)
Briefly: BSK_4H_MCP1: BioMAP Diversity Plus: 4H Assay for Monocyte Chemoattractant Protein-1 (MCP1) Biomarker Activity (AID 2283018). Particulars: primary human endothelial cells (HUVEC); actives raise or lower the signal. The gist of the method: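 HUVEC primary cells, 24 h post-dose, MCP-1 by ELISA. Gain or loss of signal fitted bidirectionally vs DMSO baseline. Cytotoxicity: SRB stain (0.1% after 10% TCA fixation), read 560 nm, parallel cultures.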

Read-out in assay [11]: Monokine induced gamma interferon (MIG), CXCL9 (gene 4283)
As to the kind of experiment: BSK_3C_MIG: BioMAP Diversity Plus: 3C Assay for Monokine induced gamma interferon (MIG) Biomarker Activity (AID 2283021). As to conditions: primary human endothelial cells (HUVEC); actives raise or lower the signal. The essentials: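 HUVEC, 3C system; 24 h chemical exposure; MIG by ELISA; bidirectional fit vs DMSO baseline.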

Assay [12] is described as follows: BSK_3C_SRB: Viability Assessment in the BioMAP Diversity Plus: 3C Assay (AID 2283023).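 Note: fitted both ways against DMSO so a hit may be signal rise or drop.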 As to conditions: primary human endothelial cells (HUVEC). The essentials: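 Overt cytotoxicity is gauged in parallel confluent HUVEC cultures by SRB total-protein staining at the time of biomarker measurement, 24 h after dosing. Gain or loss of signal is fitted versus DMSO.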

Assay [13] in a line: BSK_4H_SRB: Viability Assessment in the BioMAP Diversity Plus: 4H Assay (AID 2283027).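 Note: cells exposed to compound for 24 h before staining.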 As to conditions: primary human endothelial cells (HUVEC). The gist of the method: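 HUVEC, 24 h post-dose; 10% TCA fix, 0.1% SRB stain, A560 nm. Total protein = overt cytotoxicity, parallel to biomarker read. Bidirectional fit vs DMSO baseline.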
The nature of assay [14]: BSK_BE3C_SRB: Viability Assessment in the BioMAP Diversity Plus: BE3C Assay (AID 2283028). As to conditions: primary human bronchial epithelial cells. The essentials: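 SRB total-protein staining (0.1%, after TCA fixation) of chemically dosed human bronchial epithelial primary cells at 24 h; DMSO serves as the negative control for bidirectional curve fitting.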
Read-out in assay [15]: Monokine induced gamma interferon (MIG), CXCL9 (gene 4283)
Briefly: BSK_BE3C_MIG: BioMAP Diversity Plus: BE3C Assay for Monokine induced gamma interferon (MIG) Biomarker Activity (AID 2283035).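 Note: MIG protein measured by ELISA in BE3C cultures after 24 h of dosing.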 As to conditions: primary human bronchial epithelial cells; actives raise or lower the signal. The gist of the method: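 Dose cells (human primary bronchial epithelial), incubate 24 h, quantify MIG by ELISA, then fit concentration–response in both directions relative to DMSO control.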

Read-out in assay [16]: Plasminogen activator inhibitor-1 (PAI1), SERPINE1 (gene 5054)
Briefly: BSK_BE3C_PAI1: BioMAP Diversity Plus: BE3C Assay for Plasminogen activator inhibitor-1 (PAI1) Biomarker Activity (AID 2283037). As to conditions: primary human bronchial epithelial cells; actives raise or lower the signal. The gist of the method: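 ELISA read-out of PAI-1 from human bronchial epithelial primary cells, 24 h post-dosing; bidirectional curve fit vs DMSO baseline, gain or loss of signal scored.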

Read-out in assay [17]: Tissue plasminogen activator (tPA), PLAT (gene 5327)
As to the kind of experiment: BSK_BE3C_tPA: BioMAP Diversity Plus: BE3C Assay for Tissue plasminogen activator (tPA) Biomarker Activity (AID 2283041).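 Note: tPA level quantified by ELISA one day after compound addition.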 As to conditions: primary human bronchial epithelial cells; actives raise or lower the signal. The essentials: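 ELISA read-out of tPA on human primary bronchial epithelial cells, 24 h post-dosing; bidirectional fit vs DMSO negative control/baseline.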

Read-out in assay [18]: Macrophage colony-stimulating factor (MCSF), CSF1 (gene 1435)
Briefly: BSK_LPS_MCSF: BioMAP Diversity Plus: LPS Assay for Macrophage colony-stimulating factor (MCSF) Biomarker Activity (AID 2283083). As to conditions: primary human HUVEC with PBMC; actives raise or lower the signal. The gist of the method:
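Bidirectional fit versus DMSO of ELISA-measured M-CSF in co-cultured human umbilical vein endothelial cells and PBMC, sampled 24 h after dosing.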

Read-out in assay [19]: CD69, CD69 (gene 969)
Briefly: BSK_SAg_CD69: BioMAP Diversity Plus: SAg Assay for CD69 Biomarker Activity (AID 2283089). As to conditions: primary human HUVEC with PBMC; actives raise or lower the signal. The gist of the method:
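Endothelial/PBMC co-culture; chemical added; 24 h incubation; CD69 ELISA with fluorescence detection; bidirectional fit vs DMSO.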

The nature of assay [20]: ATG_M_06_TRANS: Attagene TRANS-FACTORIAL HepG2 Assay for M06 Transcription Factor (Internal Marker) (AID 2282983; active = hit-call score of the fitted dose curve at least 0.9, where 1 is the maximum). Particulars: HepG2 Attagene TRANS M06 internal marker reporter. The essentials: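 Multi-reporter-transfected HepG2, 24 h treatment; reporter transcripts quantified via RT-PCR, primer-extension labelling and CE. DMSO-normalized gain-of-signal fit.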

Chain of Retinoic acid receptor RXR-alpha (Homo sapiens) (P19793 whole entry, looked up, the tested form may be a part): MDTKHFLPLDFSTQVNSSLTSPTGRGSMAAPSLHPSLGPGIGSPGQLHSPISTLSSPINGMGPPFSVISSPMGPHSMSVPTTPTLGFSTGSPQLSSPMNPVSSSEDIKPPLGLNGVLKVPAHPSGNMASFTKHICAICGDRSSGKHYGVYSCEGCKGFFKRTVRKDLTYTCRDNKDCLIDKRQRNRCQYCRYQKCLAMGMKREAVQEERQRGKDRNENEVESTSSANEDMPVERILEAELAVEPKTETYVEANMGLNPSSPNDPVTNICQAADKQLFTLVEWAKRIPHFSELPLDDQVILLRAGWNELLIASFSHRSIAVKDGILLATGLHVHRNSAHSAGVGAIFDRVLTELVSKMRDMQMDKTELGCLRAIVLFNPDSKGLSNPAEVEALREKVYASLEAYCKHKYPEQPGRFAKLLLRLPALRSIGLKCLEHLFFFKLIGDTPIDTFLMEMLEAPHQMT
Chain of human Peroxisome Proliferator-activated Receptor alpha (PPARa), PPARA (gene 5465) (Q07869 whole entry, looked up, the tested form may be a part): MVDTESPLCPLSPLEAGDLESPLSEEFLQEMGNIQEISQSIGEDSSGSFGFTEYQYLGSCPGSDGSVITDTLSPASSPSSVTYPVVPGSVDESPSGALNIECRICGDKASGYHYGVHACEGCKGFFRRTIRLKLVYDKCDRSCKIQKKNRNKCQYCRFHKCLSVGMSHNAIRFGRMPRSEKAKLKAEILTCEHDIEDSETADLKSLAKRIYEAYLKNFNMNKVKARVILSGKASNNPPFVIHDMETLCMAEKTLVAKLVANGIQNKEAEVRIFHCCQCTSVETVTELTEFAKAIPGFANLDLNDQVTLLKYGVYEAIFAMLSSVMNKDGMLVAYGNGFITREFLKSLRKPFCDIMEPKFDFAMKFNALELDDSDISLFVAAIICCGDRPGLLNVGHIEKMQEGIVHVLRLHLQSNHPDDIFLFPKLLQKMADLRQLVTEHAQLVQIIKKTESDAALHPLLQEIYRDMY
Chain of Hepatocyte nuclear factor 6 (Homo sapiens) (Q9UBC0 whole entry, looked up, the tested form may be a part): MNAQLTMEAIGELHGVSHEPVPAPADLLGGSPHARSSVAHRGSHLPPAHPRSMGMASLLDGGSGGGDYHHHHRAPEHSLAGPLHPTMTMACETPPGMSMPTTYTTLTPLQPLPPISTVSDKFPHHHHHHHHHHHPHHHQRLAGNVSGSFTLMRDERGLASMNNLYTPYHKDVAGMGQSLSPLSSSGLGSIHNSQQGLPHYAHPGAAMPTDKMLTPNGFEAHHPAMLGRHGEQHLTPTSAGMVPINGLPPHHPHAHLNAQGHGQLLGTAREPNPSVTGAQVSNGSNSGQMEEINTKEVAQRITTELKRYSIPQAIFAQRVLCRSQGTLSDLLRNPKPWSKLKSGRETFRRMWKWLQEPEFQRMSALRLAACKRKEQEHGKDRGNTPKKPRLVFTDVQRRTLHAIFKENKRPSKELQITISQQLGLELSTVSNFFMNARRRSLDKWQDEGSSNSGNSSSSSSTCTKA

Consider `CCOC(=O)c1ccccc1`, for which the result in assay [1], in assay [2], in assay [3], in assay [4] and in assay [5] was inactive.
On to `CC(C)C1OCCN1CCOC(=O)NCCCCCCNC(=O)OCCN1CCOC1C(C)C` (stereo not drawn), for which the result in assay [6], in assay [7], in [8], in [9], in [10] and in assay [11] was inactive. Further, the result in assay [12], in [13], in assay [14], in assay [15], in [16] and in [17] was inactive. Also, the outcome in [18] and in [19] was inactive.
For `Oc1cccc2ccccc12`, the compound was classed as inactive in [1], in assay [2], in assay [3], in assay [20], in assay [6] and in [7]. The result in assay [4], in [5], in assay [9], in [10], in assay [11] and in assay [13] was inactive. The result in assay [14], in assay [15], in [16], in [17], in assay [18] and in [19] was inactive. Moreover, the AC50 was 13.7 µM (active) in [8] and 8.23 µM (active) in assay [12].
`CC/C=C\CCO`: the compound was classed as inactive in [1], in assay [2], in assay [3], in [20], in assay [4] and in assay [5].
On to `Cc1c(C(N)=O)cc([N+](=O)[O-])cc1[N+](=O)[O-]`, for which the result in assay [6], in assay [7], in [8], in [9], in assay [10] and in [11] was inactive. The outcome in assay [12], in assay [13], in assay [14], in assay [15], in [16] and in assay [17] was inactive. Further, the result in [18] and in assay [19] was inactive.
Turning to `N#CCN(CC#N)CCN(CC#N)CC#N`, the call in [1], in assay [3], in [20] and in assay [5] was inactive.
